We go through one molecule from PubChem BioAssay (EPA / NIEHS).

Results filed as inconclusive are left out. The source made the active and inactive calls. Rule for the calls, unless noted: active = hit-call score of the fitted dose curve at least 0.9, where 1 is the maximum; inactive = score below 0.9.

Assay [1] is described as follows: TOX21_p53_BLA_p2_viability: Viability Assessment in the Tox21 HCT-116 p53 Agonism Beta-lactamase Assay, Phase 2 (AID 2283591; active = hit-call score of the fitted dose curve at least 0.9, where 1 is the maximum;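 note: compound exposure lasted 16 h at 37 °C; actives lower the ATP signal meaning cytotoxicity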). An outline of the steps: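 HCT-116 p53-bla cells (4000/well) rested 5 h at 37C, then received compounds in DMSO (217-fold dilution) for 16 h at 37C, 5% CO2. After the CCF4 read, CellTiter-Glo was added; ATP luminescence was read after 30 min at room temperature.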

Assay [2] can be described thus: TOX21_p53_BLA_p3_viability: Viability Assessment in the Tox21 HCT-116 p53 Agonism Beta-lactamase Assay, Phase 3 (AID 2283593; active = hit-call score of the fitted dose curve at least 0.9, where 1 is the maximum;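 note: cells exposed to compound for 16 h before reading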). An outline of the steps:
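HCT-116 cells (4000/well) rested 5 h at 37C, then got DMSO compounds by pin tool (217-fold dilution) for 16 h at 37C, 5% CO2. After the bla read, CellTiter-Glo was added and luminescence read at 30 min, room temperature.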

The target in assay [3] is Cellular tumor antigen p53 (Homo sapiens) (UniProt P04637). As to the kind of experiment: TOX21_p53_BLA_p3_ratio: Tox21 HCT-116 p53 Agonism Beta-lactamase Assay, Ratio, Phase 3 (AID 2283596; active = hit-call score of the fitted dose curve at least 0.9, where 1 is the maximum). The procedure, abridged: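 HCT116 p53-bla cells (4000/well) given compound in DMSO (217-fold dilution) after 5 h, incubated 16 h at 37C. CCF4-AM substrate 2 h at room temperature; 460/530 nm emission ratio, gain fitted against DMSO.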

A short description of assay [4]: TOX21_p53_BLA_p4_viability: Viability Assessment in the Tox21 HCT-116 p53 Agonism Beta-lactamase Assay, Phase 4 (AID 2283597; active = hit-call score of the fitted dose curve at least 0.9, where 1 is the maximum;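 note: hits lower the luminescence signal meaning cytotoxicity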). An outline of the steps:
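Luminescent ATP readout (CellTiter-Glo, 30 min, room temperature) in the same wells as the p53 bla ratio. HCT116 cells were treated for 16 h at 37C with DMSO-dissolved compounds.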

The target in assay [5] is Cellular tumor antigen p53 (Homo sapiens) (UniProt P04637). The assay is described as follows: TOX21_p53_BLA_p5_ratio: Tox21 HCT-116 p53 Agonism Beta-lactamase Assay, Ratio, Phase 5 (AID 2283599; active = hit-call score of the fitted dose curve at least 0.9, where 1 is the maximum). An outline of the steps: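 HCT-116 cells carrying a p53-inducible beta-lactamase reporter were seeded at 4000 cells/well and dosed after 5 h with compound in DMSO (217-fold dilution). After 16 h at 37C, CCF4-AM substrate was added for 2 h, and the 460/530 nm emission ratio was scored as gain-of-signal versus DMSO.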

Assay [6] can be described thus: TOX21_p53_BLA_p5_viability: Viability Assessment in the Tox21 HCT-116 p53 Agonism Beta-lactamase Assay, Phase 5 (AID 2283600; active = hit-call score of the fitted dose curve at least 0.9, where 1 is the maximum). An outline of the steps:
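Seeded cells (4000/well) settle 5 h before compound addition. Plates then incubate 16 h at 37C, receive FRET substrate for 2 h, and finally CellTiter-Glo, with luminescence measured after a 30 min room-temperature incubation.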

The target of assay [7] is Cellular tumor antigen p53 (Homo sapiens) (UniProt P04637). As to the kind of experiment: TOX21_p53_BLA_p4_ratio: Tox21 HCT-116 p53 Agonism Beta-lactamase Assay, Ratio, Phase 4 (AID 2283601; active = hit-call score of the fitted dose curve at least 0.9, where 1 is the maximum). An outline of the steps: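 HCT116 cells carrying an inducible beta-lactamase reporter were plated at 4000 cells/well, rested 5 h, then exposed to compounds in DMSO (217-fold dilution) for 16 h at 37C. CCF4-AM substrate was loaded 2 h at room temperature; 460/530 nm emission ratio scored gain-of-signal versus DMSO.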

A short description of assay [8]: CCTE_Shafer_MEA_dev_firing_rate_mean: CCTE's Neural Network Formation Assay for Mean Firing Rate, Shafer Lab (AID 2284031). An outline of the steps:
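Primary rat cortical neurons on 48-well MEA plates, exposed from plating day 0 with dosing renewed on DIV 5 and 9. Mean well firing rate over active electrodes, recorded days 5, 7, 9, 12, summarised as trapezoidal AUC.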

Assay [9] can be described thus: CCTE_Shafer_MEA_dev_per_burst_spike_percent: CCTE's Neural Network Formation Assay for Percent of Spikes in a Burst, Shafer Lab (AID 2284032).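 Note: fitted as a decrease in burst spike percentage below DMSO baseline.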 An outline of the steps: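 Rat primary cortical neurons on 16-electrode MEA wells, dosed from plating day 0 for 12 days with renewal on DIV 5 and 9; spikes-in-bursts percentage averaged over bursting electrodes, collapsed as AUC across days 5, 7, 9, 12; loss direction versus DMSO.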

Assay [10] is described as follows: CCTE_Shafer_MEA_dev_active_electrodes_number: CCTE's Neural Network Formation Assay for Number of Active Electrodes, Shafer Lab (AID 2284040; active = hit-call score of the fitted dose curve at least 0.9, where 1 is the maximum;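 note: potency for loss of active electrodes versus DMSO so lower counts are hits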). An outline of the steps:
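Primary rat cortical neurons on 16-electrode MEA wells, exposed from day 0 through day 12 with compound renewed at DIV 5 and 9 feeds. Active electrodes (mean firing ≥5 spikes/min) counted at DIV 5, 7, 9, 12; trapezoidal AUC across days, loss-of-signal versus DMSO.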

The nature of assay [11]: CCTE_Shafer_MEA_dev_burst_rate: CCTE's Neural Network Formation Assay for Burst Rate, Shafer Lab (AID 2284042). The procedure, abridged: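 Exposure ran continuously over 12 days of network development in rat cortical cultures, with compound refreshed during full media changes on DIV 5 and 9. Single-electrode bursts per recording time, well-mean over active electrodes, trapezoidal AUC across days 5–12, fitted downward relative to DMSO.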

Assay [12] in a line: CCTE_Shafer_MEA_dev_per_burst_interspike_interval: CCTE's Neural Network Formation Assay for Burst Interspike Interval, Shafer Lab (AID 2284044).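 Note: mean spike spacing inside bursts as AUC over recordings on days 5 7 9 12.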 The procedure, abridged:
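Spontaneous activity of maturing rat cortical networks is recorded on DIV 5, 7, 9 and 12 under chronic compound exposure beginning at plating. Endpoint: burst interspike interval well-mean, collapsed into trapezoidal AUC and fitted in the negative direction relative to DMSO.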

Assay [13] can be described thus: CCTE_Shafer_MEA_dev_burst_duration_mean: CCTE's Neural Network Formation Assay for Mean Burst Duration, Shafer Lab (AID 2284045). The procedure, abridged: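 Primary rat cortical neurons on PEI-coated 16-electrode MEA wells, exposed from plating through day 12 with compound renewed at DIV 5 and 9; spontaneous activity recorded days 5, 7, 9, 12. Well-mean burst duration collapsed as trapezoidal AUC, fitted for loss versus DMSO.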

Assay [14] can be described thus: CCTE_Shafer_MEA_dev_interburst_interval_mean: CCTE's Neural Network Formation Assay for Mean Interburst Interval, Shafer Lab (AID 2284046).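 Note: well-mean interburst interval of bursting electrodes as AUC over four recording days; curve fitted for decrease in interburst interval relative to DMSO.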 An outline of the steps:
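Primary rat cortical neurons on PEI-coated 48-well MEA plates (laminin added with cells at plating) (16 electrodes/well), exposed from plating day 0 with renewal at DIV 5 and 9. Mean inter-burst interval averaged over bursting electrodes, AUC across days 5, 7, 9, 12; DMSO baseline.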

Assay [15] can be described thus: CCTE_Shafer_MEA_dev_inter_network_spike_interval_mean: CCTE's Neural Network Formation Assay for Mean Inter-network Spike Interval, Shafer Lab (AID 2284047). The procedure, abridged:
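Mean time between consecutive network-spike peaks, recorded extracellularly (adaptive spike detection) on DIV 5, 7, 9 and 12, summarized as trapezoidal AUC. Rat cortical cultures on MEAs dosed continuously days 0–12, re-dosed at feeds; loss-of-signal fit relative to DMSO.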

Assay [16] in a line: CCTE_Shafer_MEA_dev_network_spike_number: CCTE's Neural Network Formation Assay for Number of Network Spikes, Shafer Lab (AID 2284048).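 Note: synchronized bursts across electrodes counted on days 5 7 9 12 and integrated as AUC.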 The procedure, abridged: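 Primary rat cortical neurons were seeded at 1.5 x 10^5 cells/well on PEI-coated 16-electrode MEA wells with laminin, exposed from plating day 0, compound renewed at DIV 5 and 9. Network spikes were recorded on days 5, 7, 9, 12 and summarized as trapezoidal AUC versus DMSO.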

Assay [17] in a line: CCTE_Shafer_MEA_dev_spike_duration_mean: CCTE's Neural Network Formation Assay for Mean Spike Duration, Shafer Lab (AID 2284051).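 Note: potency for a decrease in mean network spike duration versus DMSO.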 The procedure, abridged: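 Spontaneous activity was recorded on days 5, 7, 9 and 12 from rat cortical cultures grown on microelectrode arrays and dosed continuously from day 0, with media and compound renewed after the DIV 5 and 9 recordings. Network-spike duration was collapsed by area under the curve.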

Assay [18] in a line: CCTE_Shafer_MEA_dev_network_spike_duration_std: CCTE's Neural Network Formation Assay for Standard Deviation of Network Spike Duration, Shafer Lab (AID 2284052).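 Note: hits are decreases in network spike duration SD versus DMSO vehicle.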 An outline of the steps:
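Network spike duration variability was collapsed across recordings on days 5, 7, 9 and 12 by trapezoidal area-under-curve and fitted downward against DMSO. Cultures were rat cortical neurons on PEI-coated MEA plates, dosed continuously from plating, refed with compound DIV 5/9.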

Assay [19] can be described thus: CCTE_Shafer_MEA_dev_per_network_spike_spike_number_mean: CCTE's Neural Network Formation Assay for Mean Number of Spikes in a Network Spike, Shafer Lab (AID 2284053).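 Note: fitted as decrease in spikes per network spike relative to DMSO.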 The procedure, abridged:
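Mean spike count within each network spike, taken in a 0.05 s window at its peak, was recorded on days 5, 7, 9 and 12 and integrated as trapezoidal area under the curve. Rat cortical cultures on MEA plates received continuous compound from day 0, refreshed at medium changes on DIV 5 and 9.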

Assay [20] is described as follows: CCTE_Shafer_MEA_dev_per_network_spike_spike_percent: CCTE's Neural Network Formation Assay for Percent of Spikes in a Network Spike, Shafer Lab (AID 2284054). The procedure, abridged:
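Primary rat cortical neurons on 16-electrode MEA wells (PEI-coated, laminin at plating), exposed from day 0 with renewal at DIV 5 and 9; spikes within 0.05 s of network-spike peaks over total spikes, AUC across days 5, 7, 9, 12.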

Assay [21] is described as follows: CCTE_Shafer_MEA_dev_LDH: CCTE's Lactate Dehydrogenase Assay for Cytotoxicity in the Neural Network Formation Assay, Shafer Lab (AID 2284068; active = hit-call score of the fitted dose curve at least 0.9, where 1 is the maximum;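 note: exposure for twelve days from plating with re-dosing on DIV 5 and 9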). The procedure, abridged:
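Primary rat cortical neurons were cultured on PEI-coated MEA plates and exposed from plating through day 12, with compound renewed at medium changes on DIV 5 and 9. LDH activity was read spectrophotometrically; loss of signal versus DMSO indicates reduced viability.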

Sequence of Cellular tumor antigen p53 (Homo sapiens) (P04637 whole entry, looked up): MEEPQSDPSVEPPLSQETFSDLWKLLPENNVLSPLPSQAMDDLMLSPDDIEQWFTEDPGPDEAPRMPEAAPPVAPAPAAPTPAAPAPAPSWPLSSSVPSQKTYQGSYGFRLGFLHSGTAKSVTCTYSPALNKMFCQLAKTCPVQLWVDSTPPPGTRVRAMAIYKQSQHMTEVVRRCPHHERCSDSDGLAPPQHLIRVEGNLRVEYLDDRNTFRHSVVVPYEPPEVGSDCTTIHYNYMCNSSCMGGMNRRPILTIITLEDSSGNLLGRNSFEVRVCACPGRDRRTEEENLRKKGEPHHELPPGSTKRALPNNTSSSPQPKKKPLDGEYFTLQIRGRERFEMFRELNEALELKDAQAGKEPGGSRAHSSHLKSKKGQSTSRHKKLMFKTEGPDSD

For `Brc1ccc(Oc2cc(Br)c(Br)cc2Br)c(Br)c1`, the molecule was classed as inactive in assay [1], in [2], in assay [3], in [4], in assay [5] and in assay [6]. Also, the outcome in assay [7], in assay [8], in assay [11], in assay [12], in [13] and in assay [14] was inactive. In addition, the outcome in [15], in [16] and in [18] was inactive. The concentration at half-maximal activity (AC50) (commonly the concentration at which the activity in the assay is half-maximal) was 13.2 µM (active) in assay [9]; 14.1 µM (active) in [10]; 10 µM (active) in [17]; 10 µM (active) in assay [19]; 13.5 µM (active) in assay [20]; 11.9 µM (active) in assay [21].
